From PubChem BioAssay (NCATS)
Results filed as inconclusive are left out. Active and inactive are the calls of the source. Unless noted, calls follow the shape of the dose curve; as a rule, active = well fitted curve in the direction sought with a large enough effect; inconclusive = small, poorly fitted or top-dose-only effect, or another doubt; inactive = no such curve, though single readings can be large; an effect the other way counts as inactive or inconclusive.

Legend:
[1] = qHTS assay for small molecule disruptors of the mitochondrial membrane potential - 1 hr assay (AID 651754; calls by dose curve; also: % is scaled to controls: 0 for no effect and ±100 for the full control effect; nearly all actives have a fitted effect of over 35% in size)
Summary of the method: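 HepG2 cells, attached overnight at 37C, were exposed to compound or DMSO vehicle for 1 hr at 37C, 5% CO2, then stained with Mito-MPS dye for 30 min. Red aggregate versus green monomer fluorescence reports membrane potential.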

[2] = qHTS assay for small molecule disruptors of the mitochondrial membrane potential - 5 hr assay (AID 651755; calls by dose curve; also: % is scaled to controls: 0 for no effect and ±100 for the full control effect; nearly all actives have a fitted effect of over 40% in size)
Summary of the method: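 HepG2 cells (2,000/well), attached overnight, exposed to compound 5 hr at 37C, then Mito-MPS dye 30 min. Fluorescence read for monomers (490/535 nm) and aggregates (540/590 nm).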

[3] = biological target: Tumor necrosis factor (Homo sapiens) (UniProt P01375); experiment: qHTS assay to identify small molecules that stimulate Tumor Necrosis Factor-alpha (TNF-alpha) secretion (AID 651757; active = well fitted curve in the direction sought with a large enough effect in the signal ratio; the % refers to the signal ratio; also: 0% is about no effect)
Sequence of Tumor necrosis factor (Homo sapiens) (P01375 whole entry, looked up): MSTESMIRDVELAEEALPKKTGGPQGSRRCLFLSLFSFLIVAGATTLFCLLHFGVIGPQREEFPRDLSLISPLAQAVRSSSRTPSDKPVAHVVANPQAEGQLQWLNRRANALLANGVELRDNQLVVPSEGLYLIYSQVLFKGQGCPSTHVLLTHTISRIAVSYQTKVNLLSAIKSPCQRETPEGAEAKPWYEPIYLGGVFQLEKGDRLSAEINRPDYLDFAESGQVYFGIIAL
Summary of the method: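 THP-1 cells were exposed to compounds for 17 hrs at 37 C, after which secreted TNF-alpha was measured by homogeneous HTRF (TR-FRET) using cryptate- and XL665-labeled anti-TNF-alpha antibodies, read after 3 hr at room temperature.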

[4] = qHTS assay for environmental chemicals that activate the Aryl hydrocarbon Receptor (AhR) signaling pathway (AID 651777); details: 1A2-DRE human hepatoma cells, luciferase, 24 h; activation: stronger effect = higher value; also: % of control where 0% means no effect; nearly all actives have a fitted effect of over 15% in size
Summary of the method: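 Following a 24 hr incubation with test chemicals at 37 C and 5% CO2, 1A2-DRE human hepatoma cells received One-Glo reagent; after 30 min at room temperature, luciferase output reflected CYP1A2 induction via AhR.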

[5] = biological target: Peroxisome proliferator-activated receptor alpha (Homo sapiens) (UniProt Q07869); experiment: qHTS assay for small molecule agonists of the peroxisome proliferator-activated receptor alpha (PPARalpha) signaling pathway (AID 651778); details: PathHunter PPARalpha complementation, chemiluminescence, 6 h; stronger effect = higher value; also: % of control where 0% means no effect
Sequence of Peroxisome proliferator-activated receptor alpha (Homo sapiens) (Q07869 whole entry, looked up, the tested form may be a part): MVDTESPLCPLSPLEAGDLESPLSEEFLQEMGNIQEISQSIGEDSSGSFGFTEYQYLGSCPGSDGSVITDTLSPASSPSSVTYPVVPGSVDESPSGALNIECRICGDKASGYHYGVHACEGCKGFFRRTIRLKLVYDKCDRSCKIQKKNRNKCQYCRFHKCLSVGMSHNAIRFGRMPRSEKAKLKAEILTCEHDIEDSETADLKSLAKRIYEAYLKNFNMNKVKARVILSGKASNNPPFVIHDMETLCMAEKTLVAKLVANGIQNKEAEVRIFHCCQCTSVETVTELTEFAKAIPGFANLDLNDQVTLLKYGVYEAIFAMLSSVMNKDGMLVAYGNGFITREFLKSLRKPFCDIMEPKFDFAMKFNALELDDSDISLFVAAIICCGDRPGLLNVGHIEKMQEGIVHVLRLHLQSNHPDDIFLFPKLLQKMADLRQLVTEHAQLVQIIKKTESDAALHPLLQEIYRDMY
Summary of the method: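 Enzyme-fragment complementation assay in which ligand-bound PPARalpha translocates and forms an active enzyme that generates chemiluminescence. Cells were plated overnight, exposed to compound for 6 hr at 37 C, and then given detection reagent for 60 min at room temperature.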

[6] = biological target: Nuclear receptor ROR-gamma (Homo sapiens) (UniProt P51449); experiment: qHTS assay for small molecule antagonists of the retinoid-related orphan receptor gamma (ROR-gamma) signaling pathway (AID 651802); also: series mostly up to about 92 µM; % is scaled to controls: 0 for no effect and ±100 for the full control effect; nearly all actives have a fitted effect of over 60% in size
Sequence of Nuclear receptor ROR-gamma (Homo sapiens) (P51449 whole entry, looked up): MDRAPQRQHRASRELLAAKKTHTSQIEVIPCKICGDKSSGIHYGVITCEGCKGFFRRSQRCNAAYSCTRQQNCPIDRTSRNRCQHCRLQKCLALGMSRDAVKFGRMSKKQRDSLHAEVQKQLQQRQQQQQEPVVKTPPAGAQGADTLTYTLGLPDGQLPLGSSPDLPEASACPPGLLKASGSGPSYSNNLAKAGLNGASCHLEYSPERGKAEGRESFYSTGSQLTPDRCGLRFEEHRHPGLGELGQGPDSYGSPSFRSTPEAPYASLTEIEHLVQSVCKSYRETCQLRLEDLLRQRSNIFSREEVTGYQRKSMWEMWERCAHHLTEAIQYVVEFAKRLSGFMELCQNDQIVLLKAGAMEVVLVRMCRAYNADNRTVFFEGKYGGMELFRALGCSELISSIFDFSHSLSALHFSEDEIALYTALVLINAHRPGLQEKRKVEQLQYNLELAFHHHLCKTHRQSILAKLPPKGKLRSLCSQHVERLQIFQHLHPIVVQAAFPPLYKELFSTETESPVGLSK
Summary of the method: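 CHO cells carrying TET-inducible ROR-gamma and an ROR response element–luciferase reporter were exposed to compound, then induced with doxycycline. After 16hr at 37C, luminescence was read; lower signal indicates antagonism.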

[7] = qHTS assay for small molecule agonists of the antioxidant response element (ARE) signaling pathway measured by Nrf2-dependant transcriptional activity (AID 720636; active = well fitted curve in the direction sought with a large enough effect in the repeat runs; an effect the other way counts as inactive or inconclusive;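 also: HepG2 cells with an ARE-driven luciferase reporter; % of control where 0% means no effect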)
Summary of the method: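 ONE-Glo luminescence, read 30 min after reagent addition at room temperature, reflected ARE reporter activity in HepG2 cells that had been incubated with compound for 16 hr at 37 C in 1% dialyzed FBS.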

[8] = qHTS assay for small molecule antagonists of the retinoid-related orphan receptor gamma (ROR-gamma) signaling pathway - cell viability counter screen (AID 720652; active = well fitted curve in the direction sought with a large enough effect in the repeat runs; an effect the other way counts as inactive or inconclusive;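 also: series mostly up to about 92 µM; compound exposure lasted 16 hr before ATP read; % is scaled to controls: 0 for no effect and ±100 for the full control effect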)
Summary of the method: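 Counter screen in CHO cells carrying TET-inducible ROR-gamma and an ROR response element-luciferase reporter; cells plated 5 hr, compound pinned, doxycycline added, then 16 hr at 37 C. Viability read as intracellular ATP by CellTiter-Glo luminescence.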

[9] = qHTS assay for small molecule agonists of the antioxidant response element (ARE) signaling pathway measured by Nrf2-dependant transcriptional activity - cell viability counter screen (AID 720653; active = well fitted curve in the direction sought with a large enough effect in the repeat runs; an effect the other way counts as inactive or inconclusive; also: % is scaled to controls: 0 for no effect and ±100 for the full control effect); details: ARE-bla HepG2 viability, CellTiter-Glo ATP luminescence, 16 h; stronger effect = lower value
Summary of the method: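 ARE-bla HepG2 cells treated with compounds for 16 h at 37C; this counter screen measures viability as intracellular ATP by CellTiter-Glo luminescence after 30 min at room temperature.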

[10] = qHTS assay for cell viability of HEK293 cells (AID 743288); details: ATP luminescence (CellTiter-Glo), 18 h, stronger effect = lower value; also: % is scaled to controls: 0 for no effect and ±100 for the full control effect; nearly all actives have a fitted effect of over 50% in size
Summary of the method: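 Luminescent ATP quantitation served as the viability read-out. Cells (parental HEK293, 2,000/well) received compounds after at least 5 h at 37 C and were exposed for 18 h before a 30 min room-temperature reagent step.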

[11] = qHTS assay for cell viability of the p53RE-bla HCT-116 cell line (AID 743292); also: % is scaled to controls: 0 for no effect and ±100 for the full control effect; nearly all actives have a fitted effect of over 55% in size
Summary of the method: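 After plating at 4,000 cells per well and a 5 h rest at 37 C, HCT-116 cells carrying p53RE-bla received test chemicals in DMSO. Sixteen hours later at 37 C, CellTiter-Glo was added and luminescence recorded following 30 min at room temperature.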

[12] = biological target: Nuclear receptor subfamily 1 group I member 2 (Rattus norvegicus) (UniProt Q9R1A7); experiment: qHTS assay for small molecule activators of the rat pregnane X receptor (rPXR) signaling pathway (AID 651751; call rule not given here; also: 0% is about no effect); details: rPXR reporter cells, luciferase (One-Glo), 24 h
Sequence of Nuclear receptor subfamily 1 group I member 2 (Rattus norvegicus) (Q9R1A7 whole entry, looked up): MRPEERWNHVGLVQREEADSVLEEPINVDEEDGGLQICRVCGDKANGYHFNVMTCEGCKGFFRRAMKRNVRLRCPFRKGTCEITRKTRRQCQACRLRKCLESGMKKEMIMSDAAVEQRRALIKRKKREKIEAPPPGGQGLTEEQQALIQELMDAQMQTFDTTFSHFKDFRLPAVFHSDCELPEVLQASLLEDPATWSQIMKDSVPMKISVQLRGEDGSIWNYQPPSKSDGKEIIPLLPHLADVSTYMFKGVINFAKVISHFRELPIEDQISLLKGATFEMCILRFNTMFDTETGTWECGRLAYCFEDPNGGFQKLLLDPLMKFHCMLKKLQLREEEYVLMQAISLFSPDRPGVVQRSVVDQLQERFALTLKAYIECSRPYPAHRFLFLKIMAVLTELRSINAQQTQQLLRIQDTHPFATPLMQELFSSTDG

[13] = qHTS assay for small molecule activators of the human pregnane X receptor (PXR) signaling pathway (AID 720659; call rule not given here; also: 0% is about no effect)

CNC(=O)c1ccccc1
inactive: Potency [1] | Potency [2] | Potency [3] | activation [4] -0.192% | max response [5] -1.17% | Potency [6] | outcome [7] | Potency [8] | max response [9] -3.92% | max response [10] 8.06% | Potency [11] | max response [12] -4.07% | outcome [13]

CCCCN(CCO)CCCC
inactive: Potency [1] | Potency [2] | Potency [3] | activation [4] -0.692% | max response [5] -1.07% | Potency [6] | outcome [7] | Potency [8] | max response [9] -4.16% | max response [10] -7.26% | Potency [11] | max response [12] 1.69% | outcome [13]

Nc1nc(CC(=O)O)cs1
inactive: Potency [1] | Potency [2] | Potency [3] | activation [4] -0.467% | max response [5] 1.57% | Potency [6] | outcome [7] | Potency [8] | max response [9] 4.24% | max response [10] -0.757% | Potency [11] | max response [12] -3.19% | outcome [13]

BrC(Br)C(Br)Br
inactive: Potency [1] | Potency [2] | Potency [3] | activation [4] -0.0804% | max response [5] 6.41% | Potency [6] | outcome [7] | Potency [8] | max response [9] 0.416% | max response [10] 6.64% | Potency [11] | max response [12] 0.617% | outcome [13]

O=C(O)CNC(=O)c1ccc(CO)o1
inactive: Potency [1] | Potency [2] | Potency [3] | activation [4] -1.34% | max response [5] -5.12% | Potency [6] | outcome [7] | Potency [8] | max response [9] -15.7% | max response [10] -5.2% | Potency [11] | max response [12] -7.08% | outcome [13]

Cc1cc(C)cc(O)c1
inactive: Potency [1] | Potency [2] | Potency [3] | activation [4] -0.55% | max response [5] -2.86% | Potency [6] | outcome [7] | max response [9] -0.981% | max response [10] -5.39% | Potency [11] | max response [12] -0.901% | outcome [13]

CC/C=C/C#N
inactive: Potency [1] | Potency [2] | Potency [3] | activation [4] -1.16% | max response [5] 9.19% | outcome [7] | Potency [8] | max response [9] 1.63% | max response [10] 5.67% | Potency [11] | max response [12] 1.47% | outcome [13]

Cc1ccc(C(=O)O)cc1
inactive: Potency [1] | Potency [2] | Potency [3] | activation [4] -0.0785% | max response [5] 2.54% | Potency [6] | outcome [7] | max response [9] 8.21% | max response [10] -10.4% | max response [12] 3.84% | outcome [13]

C[C@@H]1CC2(OC[C@]3(C)O[C@H]23)O[C@H]2C[C@@]3(C)[C@@H]4CC[C@H]5C(C)(C)C(O[C@@H]6OC[C@@H](O)[C@H](O)[C@H]6O)CC[C@@]56C[C@@]46CC[C@]3(C)[C@@H]12 (stereo partly specified)
inactive: Potency [1] | Potency [2] | Potency [3] | activation [4] -1.5% | max response [5] 0.712% | Potency [6] | outcome [7] | Potency [8] | max response [9] -3.07% | Potency [11] | max response [12] 2.43% | outcome [13]

CC(=O)OC(C)=O
inactive: Potency [1] | Potency [2] | Potency [3] | activation [4] 1.76% | max response [5] -5.07% | Potency [6] | outcome [7] | Potency [8] | max response [9] 5.05% | max response [10] 3.19% | Potency [11] | max response [12] 5.82% | outcome [13]

CSCCC=O
inactive: Potency [1] | Potency [2] | Potency [3] | activation [4] -0.987% | max response [5] 13.7% | Potency [6] | outcome [7] | Potency [8] | max response [9] -0.733% | max response [10] 1.22% | Potency [11] | max response [12] 4.33%

ClCCl
inactive: Potency [1] | Potency [2] | Potency [3] | activation [4] 0.008% | max response [5] -6.14% | Potency [6] | outcome [7] | Potency [8] | max response [9] 8.53% | Potency [11] | max response [12] 1.89% | outcome [13]

Cc1cccc(Br)c1
inactive: Potency [1] | Potency [2] | Potency [3] | activation [4] 0.194% | max response [5] -5.52% | Potency [6] | outcome [7] | max response [9] 6.53% | max response [10] 1.57% | max response [12] -3.61% | outcome [13]

Cc1ccco1
inactive: Potency [1] | Potency [2] | Potency [3] | activation [4] -0.591% | max response [5] -4.89% | Potency [6] | outcome [7] | Potency [8] | max response [9] -4.14% | Potency [11] | max response [12] -0.023% | outcome [13]

NS(=O)(=O)O
inactive: Potency [1] | Potency [2] | Potency [3] | activation [4] 0.965% | max response [5] -1.54% | Potency [6] | max response [9] 3.57% | max response [10] 3.9% | max response [12] -5.24% | outcome [13]

CCC=O
inactive: Potency [1] | Potency [2] | Potency [3] | activation [4] -0.0092% | max response [5] -0.926% | Potency [6] | outcome [7] | max response [9] -3.76% | max response [10] 1.05% | Potency [11] | max response [12] 1.07% | outcome [13]

C=CCOC(=O)COCCC(C)C
inactive: Potency [1] | Potency [2] | Potency [3] | activation [4] -0.312% | max response [5] -5.81% | Potency [6] | outcome [7] | Potency [8] | max response [9] 5.49% | Potency [11] | max response [12] -3.06% | outcome [13]
